In PubChem BioAssay (Tox21):
Records with an inconclusive call do not appear. Calls of active or inactive are those of the source. Calls come from the whole dose curve; as a rule, active = well fitted cell-killing curve with a large enough effect in the repeat runs; inconclusive = weak or mixed curves, or effect the other way; inactive = flat fitted curve, though single readings scatter.

Assay: cAMP Responsive Elements (CRE) small molecule agonists, cell-based qHTS assay: qHTS cell viability counter screen (AID 2060914); note: nearly all actives have a fitted effect of over 50% in size
Conditions: CRE-bla HEK293T viability, CellTiter-Glo luminescence, 5 h; series mostly up to 92.4 µM; activity change, negative = cytotoxicity: at the top concentration
Method in brief: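 Luminescence read-out (CellTiter-Glo, 30 min RT) of ATP-based viability in CRE-bla HEK 293T cells, run in the same wells as the β-lactamase reporter assay after 3 h compound treatment at 37 °C.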
% is set by controls: 0 for no effect and ±100 for the full control effect; potency is the fitted concentration of half-maximal effect.

Compound	activity change, negative = cytotoxicity	Potency
CC1=C2[C@H]3OC(=O)[C@@H](C)[C@@H]3CC[C@@]2(C)C=CC1=O	-4.35% [at 42.5 µM] (inactive)	–
CCCC(Cn1cncn1)c1ccc(Cl)cc1Cl (stereo not given)	-3.94% (inactive)	–
CC1=NNC(=O)N(/N=C/c2cccnc2)C1	-0.939% (inactive)	–
ClCCN1CCCC1	-1.95% [at 42.5 µM] (inactive)	–
O=C(Nc1ccc(Br)cc1)c1cc(Br)cc(Br)c1O	–	inactive
CCCSP(=O)(OCC)SCCC	-14.6% (inactive)	–
Cc1cc(C)c(C(=O)P(=O)(c2ccccc2)c2ccccc2)c(C)c1	-13.1% (inactive)	–
CN(C)C(=O)Nc1ccc(Cl)cc1	–	inactive
CCN(CC)C(C)C(=O)c1ccccc1 (stereo not given)	-14.9% [at 42.5 µM] (inactive)	–
CCC(C)(NC(=O)c1cc(Cl)c(C)c(Cl)c1)C(=O)CCl (stereo not given)	-29.7% (inactive)	–
CC(=O)[O-].[Tl+]	4.17% (inactive)	–
C=CC(=O)OCC(CC)(COC(=O)C=C)COC(=O)C=C	14.5% (inactive)	–
N#CN=C1SCCN1Cc1ccc(Cl)nc1	0.965% (inactive)	–
O=[N+]([O-])c1cccc2c([N+](=O)[O-])cccc12	–	61.4 µM (active)
Cc1cc2c3c(c1)C(c1ccccc1)=N[C@@H](NC(=O)c1ccncc1)C(=O)N3CC2	7.57% (inactive)	–
COC(=O)c1ccccc1CS(=O)(=O)NC(=O)Nc1nc(OC)cc(OC)n1	0.445% (inactive)	–
Cc1cc(N=Nc2ccccc2C)ccc1N	–	inactive
Oc1ccc(-c2ccccc2)cc1	–	inactive
O=S(=O)(NS(=O)(=O)C(F)(F)F)C(F)(F)F	-10.8% (inactive)	–
CC(C)c1ccc(OP(=O)(Oc2ccc(C(C)C)cc2)Oc2ccc(C(C)C)cc2)cc1	–	inactive

Compound	activity change, negative = cytotoxicity	Potency
NC(=S)Nc1ccccc1	8.38% (inactive)	–
CO/N=C(/C1=NOCCO1)c1ccccc1Oc1ncnc(Oc2ccccc2Cl)c1F	-16.5% (inactive)	–
Cc1cc(C2CC2)nc(Nc2ccccc2)n1	-29.4% (inactive)	–
COC[C@@H](NC(C)=O)C(=O)NCc1ccccc1	-25.1% [at 42.5 µM] (inactive)	–
CC(C)OC(=O)C(O)(c1ccc(Cl)cc1)c1ccc(Cl)cc1	-26.5% (inactive)	–
COc1cccc(C(=O)CCN[C@@H](C)[C@H](O)c2ccccc2)c1	8.03% [at 42.5 µM] (inactive)	–
Cc1ccc(-c2c(Cl)nc(C#N)n2S(=O)(=O)N(C)C)cc1	-7.66% (inactive)	–
CCOP(=S)(OCC)SC(CCl)N1C(=O)c2ccccc2C1=O (stereo not given)	-7.05% (inactive)	–
COP(=S)(OC)Oc1cc(Cl)c(Br)cc1Cl	-11.7% (inactive)	–
Cc1cnc(C2=NC(C)(C(C)C)C(=O)N2)c(C(=O)O)c1 (stereo not given)	1.29% (inactive)	–
Cn1sc(Cl)cc1=O	4.87% (inactive)	–
C[C@@H](N)[C@@H](O)c1ccccc1	1.88% [at 42.5 µM] (inactive)	–
Cc1ccc2c(c1N)C(=O)c1ccccc1C2=O	–	inactive
Oc1cc(Cl)c(Cl)c(Cl)c1Cl	-18.2% (inactive)	–
Cc1ccc2c(C)cccc2c1	6.39% (inactive)	–
CCCCOCN(C(=O)CCl)c1c(CC)cccc1CC	-16.4% (inactive)	–
COc1cccc2c1cc([N+](=O)[O-])c1c(C(=O)O)cc3c(c12)OCO3	13.5% (inactive)	–
Nc1ccccc1C(=O)OCCc1ccccc1	–	inactive
Cn1[nH]nnc1=S	2.65% (inactive)	–
CNC(=O)O/N=C/C(C)(C)S(C)=O (stereo not given)	–	inactive
